# ERK AVP inh: vasopressin-driven ERK pathway inhibition; HEK293-V1b, vasopressin-stimulated pERK AlphaScreen; Potency, µM (series often up to 57.5 µM), for the others: at the top dose activity, negative = inhibition, most hits filed as inhibitors; 72,000 tested, 0.99% active; AID 995; further: potency means the concentration at half of the fitted maximal effect; on the % scale 0 is the no-effect control and ±100 the full control effect; nearly all actives have a fitted effect of over 55% in size
#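 Phosphorylated ERK1/2 detected via AlphaScreen bead proximity in lysates of V1b-expressing HEK293 cells given 25 nM vasopressin for 5 min after 30 min compound exposure (37 °C). AC50 from Hill equation; basal DMSO 0%, vasopressin 100%.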
# HBB splicing: modulators of hemoglobin beta chain splicing; HBB splicing reporter cell assay, activation; EGFP reporter with mutant IVS2-654 intron; response scale: normalised to 500 nM splice-correcting PNA; Potency, µM (titrated, usually from 46.1 µM), for the others: at the highest dose activation, usual class: activators; 65,000 tested, 0.06% active; AID 925; further: potency means the concentration at half of the fitted maximal effect; 0% is about no effect
#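 HeLa cells stably expressing EGFP interrupted by mutant beta-globin intron 2 (IVS2-654), 500/well in 2% FCS. Treated with compound for 2 days at 37C. Splicing correction scored as total well GFP intensity (488 nm excitation, 500-520 nm emission); 500 nM antisense PNA served as control.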
# TSHR ag: TSH receptor (human) agonism; HEK293-CNG-TSHR cells (CNG channel as cAMP sensor), membrane potential dye, cAMP; AID 926; P16473; 73,000 tested, 0.48% active; Potency, µM (series often up to 57.1 µM), for the others: at the highest dose activation, actives largely listed as activators; active means well fitted activation curve with a large enough effect in the main read-out, with a control signal flat, not every such curve was filed as active; inconclusive means small, poorly fitted or top-dose-only effect, or a change in a side signal; inactive means no such curve, though single readings can be large or run the other way; % of control where 0% means no effect;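 further: the control signal comes from parental cells without the receptor; potency means the concentration at half of the fitted maximal effect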
# Target sequence (P16473 whole entry, looked up): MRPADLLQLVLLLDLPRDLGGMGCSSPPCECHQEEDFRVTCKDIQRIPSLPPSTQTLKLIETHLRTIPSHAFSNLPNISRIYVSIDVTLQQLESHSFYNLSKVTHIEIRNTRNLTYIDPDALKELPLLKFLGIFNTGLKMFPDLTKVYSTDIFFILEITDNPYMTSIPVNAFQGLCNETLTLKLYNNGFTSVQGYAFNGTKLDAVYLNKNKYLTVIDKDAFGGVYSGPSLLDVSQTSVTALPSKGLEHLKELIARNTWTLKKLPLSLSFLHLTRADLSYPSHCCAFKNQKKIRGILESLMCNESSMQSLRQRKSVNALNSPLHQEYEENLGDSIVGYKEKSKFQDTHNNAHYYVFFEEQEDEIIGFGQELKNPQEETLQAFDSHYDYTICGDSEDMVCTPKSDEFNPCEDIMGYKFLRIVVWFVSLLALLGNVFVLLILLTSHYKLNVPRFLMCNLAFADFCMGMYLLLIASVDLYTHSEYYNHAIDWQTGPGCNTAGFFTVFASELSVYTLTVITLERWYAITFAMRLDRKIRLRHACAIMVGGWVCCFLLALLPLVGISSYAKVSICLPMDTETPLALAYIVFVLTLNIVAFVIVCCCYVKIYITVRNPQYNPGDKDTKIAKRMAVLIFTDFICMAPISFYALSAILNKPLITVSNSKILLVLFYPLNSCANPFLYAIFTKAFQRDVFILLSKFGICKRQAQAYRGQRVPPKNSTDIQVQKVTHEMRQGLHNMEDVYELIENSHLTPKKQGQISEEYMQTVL
#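 HEK 293 cells stably expressing TSHR and a modified CNG channel, with CNG-only parental cells as counterscreen, were preloaded 60 min at room temperature with membrane potential dye containing 100 uM RO 20-1724. Compound exposure was 30 min, and depolarization was read as fluorescence at 590 nm.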
# HEK293 cAMP cs: counter-screen for TSHR agonists: cAMP increase in parental HEK293. AID 938. Potency, µM (highest dose often 57.1 µM), inactives show at the top dose activation, most hits filed as activators. 73,000 tested, 2.5% active. parental HEK293 CNG cAMP sensor, membrane potential fluorescence; further: potency means the concentration at half of the fitted maximal effect; % of control where 0% means no effect; nearly all actives have a fitted effect of over 55% in size
#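 Parental HEK 293 cells stably expressing a modified CNG channel (no TSHR) report cAMP rise as membrane depolarization. Membrane potential dye with 100 uM RO 20-1724 was loaded for 60 min at room temperature, then compound added for 30 min; fluorescence read at 590 nm.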
# GFP derepression: epigenetic GFP locus derepression in mouse cells; mouse C127i GFP locus derepression, cytometry, 30 h; 68,000 tested, 0.09% active; Potency, µM (series often up to 46.1 µM), for the others: top-dose GFP derepression (activation); further: % of control where 0% means no effect
#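 Derepression screen: silenced CMV-GFP reporter in murine C127i cells, 30 h compound incubation at 37 C, washed cells imaged by laser-scanning cytometer to enumerate GFP-expressing objects of 20 to 120 um.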
# Ub-GFP proteasome: proteasome inhibitors stabilizing ubiquitin-GFP reporter. Ubiquitin-GFP reporter cells, proteasome inhibition, GFP fluorescence; response scale: untreated = 0%, 10 µM MG-132 = 100%. Potency, µM (doses to about 45.9 µM), for inactives: at the highest dose activation (GFP accumulation), most hits filed as activators. 67,000 tested, under 10 active. AID 526; active means well fitted activation curve with a large enough effect, not every such curve was filed as active; inconclusive means small, poorly fitted or top-dose-only effect, or another doubt; inactive means no such curve, though single readings can be large or run the other way; further: potency means the concentration at half of the fitted maximal effect
#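 Proteasome block read as GFP accumulation: ubiquitin(G76V)-GFP U2OS cells exposed to compound (2.9 nM–46 uM) for 4 hr at 37 C. Normalization used untreated cells as 0% and 10 uM MG-132 as 100%; concentration-response curves fitted.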
# The depositor's hits bear a star; ? = inconclusive; . = not tested or not shown; [ ] = another dose, or the depositor's remark. An excerpt weighted towards active compounds, which were near 3.8% of everything screened. Unless noted, the call rests on the fitted dose curve; in most records, active means well fitted curve in the direction sought with a large enough effect; inconclusive means small, poorly fitted or top-dose-only effect, or another doubt; inactive means no such curve, though single readings can be large; an effect the other way counts as inactive or inconclusive.
SMILES,ERK AVP inh,HBB splicing,TSHR ag,HEK293 cAMP cs,GFP derepression,Ub-GFP proteasome
C1N2CN3CN1CN(C2)C3,20%,.,.,.,.,.
Cc1noc(C)c1COC(=O)c1ccccc1Oc1ccccc1,5%,0%,?,32µM*,0%,-3%
Cc1ccc(C)n1-c1ccc(-c2nnco2)cc1,-17%,-1%,2%,4%,0%,-4%
COc1ccc(CCNc2nc(C)nc3c2oc2ccccc23)cc1OC,13µM*,-2%[57.5 µM],?,?,-2%,-3%
Fc1ccccc1CSc1nnc(-c2cnccn2)n1Cc1ccco1,-23%,-1%,?,25µM*,-3%,15%
Cc1ccccc1-c1cncnc1N(C)Cc1ccco1,-4%,0%,24%,1%,-2%[9.22 µM],-5%
O=C(NC1CCCCC1)C(c1cccs1)N(Cc1cccs1)C(=O)c1ccco1 (stereo not given),2%,.,?,0.4µM*,1%,-4%
Nc1nc(Sc2ccc([N+](=O)[O-])c3nonc23)c2[nH]cnc2n1,21%[11.5 µM],3.2µM*,-5%[11.4 µM],7%[11.4 µM],?,-8%[9.17 µM]
CC(C)N1CC=C2C(C#N)=C(N)C(C#N)(C#N)C(c3ccccc3)C2C1 (stereo not given),.,.,.,.,-3%[20.6 µM],.
COc1ccccc1C(=O)N1CCN(c2cccc(Cl)c2)CC1,-29%,.,?,?,-3%,-2%
O=C(NCc1ccco1)c1sc(=S)n2c1[nH]c(=O)c1ccccc12,-22%,6%[0.369 µM],?,25µM*,3%,.
Clc1ccccc1CSc1nnc(-c2cccnc2)n1Cc1ccco1,0%,-1%,.,10%,-2%,10%
Cc1cccc(OCCCC(=O)Nc2ccc(N3CCOCC3)cc2)c1,3%,-1%[0.0738 µM],3.2µM*,13%[11.4 µM],2%,-3%[9.17 µM]
CCOc1ccc(Br)cc1/C=N/O,-37%,3%[0.0738 µM],?,4µM*,-3%,5%[9.17 µM]
CCCCC#CC1C=CC(Oc2ccc(OC)cc2)C(CO)O1 (stereo not given),12%[11.5 µM],4%[9.22 µM],2%[11.4 µM],26%[11.4 µM],.,.
CCOC(=O)C1=C(C)NC(=O)NC1c1ccc2c(c1)OCO2 (stereo not given),.,.,.,.,2%[20.6 µM],.
O=C(Oc1ccccc1)N1CCC2(CC1)CN(c1ncccn1)C2,9%,3%,1%,-2%,-6%[9.22 µM],-4%
COc1ccc(Nc2ncc3nc(-c4cccs4)c(=O)n(Cc4cccc(OC)c4)c3n2)cc1,-16%,?,-1%,11%,?,3%
CCN(CC)S(=O)(=O)c1cccc(-c2nnc(SCCOc3ccccc3)o2)c1,7%,-2%,?,7.9µM*,0%,7%
CN(C)C(=O)c1ccc(-c2nccc(N(C)Cc3ccco3)n2)cc1,-5%,-1%,15%,-1%,0%[9.22 µM],2%
Cc1cc(-n2c(C)cc(C(=O)CSc3ncnc4ccccc34)c2C)no1,20µM*,-1%[1.84 µM],?,7.9µM*,0%,-11%
CSc1nnc2c3cc(F)ccc3n(Cc3ccccc3)c2n1,-24%,1%[57.5 µM],22%,29%,0%,2%
Cc1cnc(CNc2cc(-c3ccccc3Cl)ncn2)cn1,-21%,-1%,?,?,-5%[9.22 µM],2%
Cc1cccc(N(CC(=O)NC2CCCCC2)C(=O)CCC(=O)Nc2cc(C)ccn2)c1,5%,-1%,8%,3%,-3%,2%
Cn1cccc1C(=O)N1CCC2(CC1)CCN(C(c1ccccc1)c1ccccc1)CC2,?,1%,2%,6%,-2%[9.22 µM],-5%
SMILES,ERK AVP inh,HBB splicing,TSHR ag,HEK293 cAMP cs,GFP derepression,Ub-GFP proteasome
c1ccc(COn2nnc3ccccc32)c(COn2nnc3ccccc32)c1,-26%,1%,?,25µM*,-3%,-3%
O=C1CCc2cc(OCCCCc3nnnn3C3CCCCC3)ccc2N1,-5%,-2%,25µM*,?,0%[20.6 µM],3%
Cc1ccc(NC(=O)CSc2nnc(-c3ccc(S(=O)(=O)N4CCOCC4)cc3)n2C)cc1,25%,.,-4%,-4%,0%,-4%
COC(=O)C1(C)C=C2C(=C(c3ccccc3)C(=O)C2C)CN1 (stereo not given),-4%,1%,2%,8%,.,.
CC(=O)Nc1ccc(S(=O)(=O)NCCc2cc3c(C)ccc(C)c3[nH]c2=O)cc1,.,1%,?,25µM*,.,11%
Cc1nc2c(c(=O)n1Cc1ccccc1Cl)c1nc3ccccc3nc1n2Cc1ccco1,25µM*,9%[0.369 µM],?,?,4%,3%
COc1ccccc1N1CCN(C(=O)CCc2ccc(S(=O)(=O)NCC(C)C)cc2)CC1,25µM*,-1%,12%,-2%,0%,4%
Fc1ccc(-c2nnc3sc(C4COc5ccccc5O4)nn23)cc1 (stereo not given),?,5%[1.84 µM],?,25µM*,-2%,-14%
CC[C@H](C(=O)[C@H](C)[C@H](O)[C@H](C)CCc1ccc(C)c(O)c1C(=O)O)[C@H]1O[C@](CC)([C@@H]2CC[C@@](O)(CC)[C@H](C)O2)C[C@H]1C,2%[25.7 µM],0%[20.6 µM],21%[25.6 µM],-6%[25.6 µM],-2%[20.6 µM],15%[20.5 µM]
COc1ccc(Oc2ncc3nc(C)c(=O)n(Cc4ccc(F)cc4)c3n2)cc1,-12%,10%,?,16µM*,-3%[9.22 µM],-7%
Cn1c(=O)n(CCc2ccccc2)c(=O)c2c1nc1n2CCCN1CCc1ccccc1,13µM*,3%[0.369 µM],-16%,-30%,0%,.
COC(=O)N1CCC2(CCN(C(=O)NC(C)C)CC2)CC1,17%,5%,16%,12%,7%[9.22 µM],5%
Cc1ccc2cc3cc(C(=O)NCCC(C)C)oc3nc2c1,1%,-2%,10%,5%,0%,20%
Oc1ccc(Nc2nc(N3CCCC3)c3ccccc3n2)cc1,32µM*,0%[57.5 µM],?,-53%,-1%,3%
CCc1nc(N2CCCC(C)C2)c2oc3ccccc3c2n1 (stereo not given),9%,0%[57.5 µM],?,16µM*,4%,3%
CN(Cc1ccccc1)Cc1nc2c(c(=O)n(C)c(=O)n2C)n1CCc1ccccc1,-14%,-1%[57.5 µM],?,13µM*,-2%,2%
CN1CCCC[C@@H]1CCN1CCCCC1,-2%[11.5 µM],1%[9.22 µM],-2%[11.4 µM],5%[11.4 µM],4%[9.22 µM],1%[9.17 µM]
O=C(CSc1nc2c(cnn2-c2ccc(F)cc2)c(=O)[nH]1)N1CCCc2ccccc21,25%,-2%,?,25µM*,-1%,-1%

# Source: PubChem BioAssay
